The list is not random: actives were taken first. Their share in the collection is about 4.3%.
HSF1 activator: increases HSF-1 driven luciferase reporter signal | NIH3T3-HGL HSF-1 luciferase reporter, MG132, 8 h; 100% = twice DMSO control signal | activation, % at 9 µM | AID 504408 | 300,000 tested, 1.7% active;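 active = mean replicate activation of at least 50% with a set share of replicates each reaching 50%; inconclusive = only one of those two conditions met; inactive = mean below 50% and too few replicates reaching it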
MITF TRPM1 HTS: increases MITF-driven TRPM1 promoter luciferase signal | SK-MEL-5 TRPM1-promoter luciferase, 24 h; % of positive control, neutral wells = 0 | activation, % at 12.5 µM | 300,000 tested, 0.75% active | AID 588334;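 active = mean activation of at least 80% with every replicate also reaching 80%; inconclusive = mean reaches 80% but some replicate falls short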
Wnt act: activates Wnt/beta-catenin signaling in a reporter cell assay. activator, plate reader. activation, % at 9.35 µM. 300,000 tested, 1.2% active. AID 743398; in the data active = activation above about 30%, passing the limit was not always enough; inconclusive = no clear call, values can overlap the other calls
HSF1 inh: HSF1 inhibition; NIH3T3-HGL HSE-luciferase, MG132-induced, luminescence 8 h; active compounds read low; activity change, negative = inhibition, % at 7.5 µM (by protocol); 300,000 tested, 0.77% active; AID 2098;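 active = more than half of replicate wells show activity change below -50%, luminescence cut by over half; inconclusive = some wells, but at most half, below -50%; inactive = no replicate well below -50%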;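 note: luciferase reports HSF-1 transcriptional activity via heat shock element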
esBAF inh: SWI/SNF esBAF complex inhibition; mouse ES cells, Bmi1-luciferase knock-in reporter, 24 h; 100% = twice the neutral-well signal; 350,000 tested, 2% active; reporter increase, % at 12.5 µM; in the data active = activation above about 40%; inconclusive = no clear call, values can overlap the other calls;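 note: a rise in the Bmi1 reporter signal indicates esBAF inhibition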
SMARCA2 act: SMARCA2 function activation, primary screen; MG213 cells, MMTV-luciferase reporter, dexamethasone, overnight; activation, % at 9.1 µM; 370,000 tested, 1% active; AID 652017; in the data active = activation above about 7.8%
esBAF Ring1 qPCR: de-represses Ring1 in mouse ESCs, confirming esBAF inhibition | 550 tested, under 10 active | fold change at 33 µM | shares compounds with esBAF inh | mouse ESC E14, Ring1 mRNA RT-qPCR fold change;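 active = Ring1 gene expression raised more than 2-fold over untreated cells in both replicates at either tested dose; inconclusive = only one replicate above 2-fold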;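 note: Ring1 transcript normalised to actin housekeeping signal by TaqMan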
esBAF Fgf4 qPCR: confirmation of esBAF inhibitors: Fgf4 repression in mouse ESCs; shares compounds with esBAF inh; mouse ESC E14, Fgf4 mRNA qPCR fold change; active compounds read low; Fgf4 expression fold change at 33 µM; 550 tested, 4% active;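 active = Fgf4 expression under 0.8 fold of control in both repeat measurements at one or both tested doses; inconclusive = under 0.8 fold in just a single repeat measurement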;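 note: Fgf4 transcript normalised to actin in duplex TaqMan qPCR; cells exposed to compound for 24 h before lysis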
Bmi1 derepress: de-represses Bmi1 in mouse ESCs, confirming esBAF inhibition; AID 743180; shares compounds with esBAF inh; fold change at 33 µM; 550 tested, under 10 active; mouse ESE14 ES cells, Bmi1 mRNA qPCR fold; active compounds read high;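 active = Bmi1 expression fold change above 6 at either tested concentration, seen in replicate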;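 note: higher fold means more Bmi1 de-repression and stronger esBAF inhibition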
A549 cytotox: kills or reduces viability of A549 cells | shares compounds with esBAF inh | A549 cytotoxicity, plate reader | cell viability change % (negative = cytotoxic), % at 25 µM, hits read low | 550 tested, under 10 active | AID 743188; call rule not given here
HepG2 tox SP: HepG2 cell cytotoxicity at single point; plate reader; active compounds read low; activity change, negative = inhibition, % at 25 µM; shares compounds with esBAF inh; 550 tested, 4% active; in the data active = activity change below about -50%
HEK293 cytotox SP: HEK293 cell cytotoxicity at single point; AID 743190; 550 tested, 3% active; activity change, negative = inhibition, % at 25 µM, hits read low; shares compounds with esBAF inh; plate reader; in the data active = activity change below about -38%, passing the limit was not always enough
Numbers stand for hits.

Screening N#Cc1c(/N=C/c2cccs2)sc2c1CCC2 returned HSF1 activator inactive, Wnt act inactive, HSF1 inh inactive, esBAF inh 105, SMARCA2 act inactive, esBAF Ring1 qPCR inactive, esBAF Fgf4 qPCR inconclusive, Bmi1 derepress inactive, A549 cytotox inactive, HepG2 tox SP inactive and HEK293 cytotox SP inactive.
For C[C@@H]1CN([C@H](C)CO)C(=O)c2cc(NC(=O)Cc3ccccc3)ccc2O[C@@H](C)CCCCO[C@H]1CN(C)C(=O)CCC(F)(F)F the results were esBAF inh inactive.
C[C@@H]1CN([C@H](C)CO)C(=O)c2cccc(NC(=O)Nc3ccc4c(c3)OCO4)c2O[C@@H]1CN(C)Cc1ccc(-c2ccccc2)cc1 was read as esBAF inh inactive.
For COc1cccc(S(=O)(=O)N(C)C[C@@H]2Oc3ncccc3C(=O)N([C@H](C)CO)C[C@@H]2C)c1 the results were esBAF inh inactive.
COc1ccc(-c2cn3c(C)c(C(=O)NC(C)(C)C)sc3n2)cc1 was read as HSF1 activator inactive, Wnt act inactive, HSF1 inh inactive, esBAF inh 72, SMARCA2 act inactive, esBAF Ring1 qPCR inactive, esBAF Fgf4 qPCR inactive, Bmi1 derepress inactive, A549 cytotox inactive, HepG2 tox SP inactive and HEK293 cytotox SP inactive.
Screening C[C@H]1CN([C@@H](C)CO)C(=O)Cc2cc(NC(=O)Nc3ccccc3)ccc2O[C@H]1CN(C)S(=O)(=O)c1cccs1 returned esBAF inh inactive.
COc1ccc(-c2cc(C(=O)N3CCN(c4ccccc4O)CC3)c3ccccc3n2)cc1 was read as Wnt act inactive, esBAF inh 64, SMARCA2 act inactive, esBAF Ring1 qPCR inactive, esBAF Fgf4 qPCR inactive, Bmi1 derepress inactive, A549 cytotox inactive, HepG2 tox SP inactive and HEK293 cytotox SP inactive.
CCS(=O)(=O)c1ccc(O)c(NC(=O)COc2ccc(C)cc2)c1 was read as HSF1 activator inactive, MITF TRPM1 HTS inactive, HSF1 inh inactive and SMARCA2 act inactive.
For CC(=O)Nc1ccc(NC(=O)c2ccco2)cc1 the results were HSF1 activator inactive, MITF TRPM1 HTS inactive, HSF1 inh inactive, esBAF inh inactive and SMARCA2 act inactive.
`N#Cc1ccc(-c2cn3c(n2)SCC3)cc1` gave HSF1 activator inactive, MITF TRPM1 HTS inactive, Wnt act inactive, HSF1 inh inactive, esBAF inh 61, SMARCA2 act inactive, esBAF Ring1 qPCR inactive, esBAF Fgf4 qPCR inactive, Bmi1 derepress inactive, A549 cytotox inactive, HepG2 tox SP inactive and HEK293 cytotox SP inactive.
For O=C1NCCC/C1=N/Nc1cc(F)ccc1F the results were HSF1 activator inactive, MITF TRPM1 HTS inactive, Wnt act inactive, HSF1 inh inactive, esBAF inh 60, SMARCA2 act inactive, esBAF Ring1 qPCR inactive, esBAF Fgf4 qPCR inactive, Bmi1 derepress inactive, A549 cytotox inactive, HepG2 tox SP -55 and HEK293 cytotox SP inactive.
COc1cccc(OCc2cc(C(=O)N3CCN(C(C)=O)CC3)no2)c1 was read as HSF1 activator inactive, MITF TRPM1 HTS inactive, Wnt act inactive, HSF1 inh inactive, esBAF inh 71, SMARCA2 act inactive, esBAF Ring1 qPCR inactive, esBAF Fgf4 qPCR inactive, Bmi1 derepress inactive, A549 cytotox inactive, HepG2 tox SP inactive and HEK293 cytotox SP inactive.

Bioassay records (PubChem)
